Laboratory results as given in PubChem BioAssay (EPA / NIEHS).
Records with an inconclusive call do not appear. Activity calls are given as the source filed them. Rule for the calls: active = hit-call score of the fitted dose curve at least 0.9, where 1 is the maximum; inconclusive = response in the unintended direction; inactive = score below 0.9.

Legend:
[1] = TOX21_p53_BLA_p2_viability: Viability Assessment in the Tox21 HCT-116 p53 Agonism Beta-lactamase Assay, Phase 2 (AID 2283591);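 note: actives lower the ATP signal meaning cytotoxicity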
Outline: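 HCT116 p53-bla cells, 4000/well, dosed after 5 h plating (217-fold dilution of DMSO stocks) and incubated 16 h at 37C. Viability taken as cellular ATP by CellTiter-Glo luminescence after 30 min RT; signal loss marks cytotoxicity.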

[2] = biological target: Cellular tumor antigen p53 (Homo sapiens) (UniProt P04637); test: TOX21_p53_BLA_p3_ratio: Tox21 HCT-116 p53 Agonism Beta-lactamase Assay, Ratio, Phase 3 (AID 2283596)
Sequence of Cellular tumor antigen p53 (Homo sapiens) (P04637 whole entry, looked up): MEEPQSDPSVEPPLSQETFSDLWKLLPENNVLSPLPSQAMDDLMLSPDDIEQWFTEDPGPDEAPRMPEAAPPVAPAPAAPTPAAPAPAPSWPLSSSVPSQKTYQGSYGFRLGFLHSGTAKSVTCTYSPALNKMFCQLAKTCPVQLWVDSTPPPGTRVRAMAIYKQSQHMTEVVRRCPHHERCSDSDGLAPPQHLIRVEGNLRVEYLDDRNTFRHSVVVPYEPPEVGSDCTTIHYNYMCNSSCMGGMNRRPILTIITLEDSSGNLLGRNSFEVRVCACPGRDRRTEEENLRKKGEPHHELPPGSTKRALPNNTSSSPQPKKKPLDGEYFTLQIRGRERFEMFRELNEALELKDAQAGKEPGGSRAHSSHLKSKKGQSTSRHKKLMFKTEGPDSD
Outline: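 Cells were seeded at 4000/well, rested 5 h at 37C, then dosed with DMSO compound solutions (217-fold dilution) for 16 h. CCF4-AM substrate was loaded for 2 h at room temperature, and the 460/530 nm emission ratio was fitted for gain of signal versus DMSO.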

[3] = TOX21_p53_BLA_p4_viability: Viability Assessment in the Tox21 HCT-116 p53 Agonism Beta-lactamase Assay, Phase 4 (AID 2283597);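 note: hits lower the luminescence signal meaning cytotoxicity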
Outline: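 4000 HCT116 cells per well; 5 h attachment; compounds from DMSO, 217-fold dilution; 16 h at 37C. Then CCF4-AM, 2 h RT, followed by CellTiter-Glo, 30 min RT, luminescence. Decrease = cytotoxicity.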

[4] = biological target: Cellular tumor antigen p53 (Homo sapiens) (UniProt P04637); test: TOX21_p53_BLA_p5_ratio: Tox21 HCT-116 p53 Agonism Beta-lactamase Assay, Ratio, Phase 5 (AID 2283599)
Outline: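 HCT-116 p53-bla cells (4000/well) plated 5 h, dosed with compound (217-fold DMSO dilution) for 16 h at 37 C; CCF4-AM substrate 2 h at room temperature. Activity is the 460/530 nm emission ratio (405 nm excitation), fitted in gain-of-signal direction versus DMSO.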

[5] = TOX21_p53_BLA_p5_viability: Viability Assessment in the Tox21 HCT-116 p53 Agonism Beta-lactamase Assay, Phase 5 (AID 2283600)
Outline: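 Decreased CellTiter-Glo luminescence denotes lost viability. Exposure: 16 h at 37C, 5% CO2, with compounds from DMSO stocks diluted 217-fold in wells of 4000 cells.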

[6] = biological target: Cellular tumor antigen p53 (Homo sapiens) (UniProt P04637); test: TOX21_p53_BLA_p4_ratio: Tox21 HCT-116 p53 Agonism Beta-lactamase Assay, Ratio, Phase 4 (AID 2283601)
Outline: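 HCT-116 p53 beta-lactamase reporter cells (4000/well) preincubated 5 h, then compound (217-fold dilution of DMSO stock) for 16 h at 37C. CCF4-AM substrate added 2 h at room temperature; 460/530 nm emission ratio fitted upward versus DMSO.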

Measured: outcome

C[C@H]1CC[C@]2(NC1)O[C@H]1C[C@H]3[C@@H]4CC[C@H]5C[C@@H](O)CC[C@]5(C)[C@H]4CC[C@]3(C)[C@H]1[C@@H]2C
not listed: [6]
inactive: all other assays above

O=c1c2ccccc2[se]n1-c1ccccc1
not listed: [5]
inactive: all other assays above

CNC(=O)Oc1ccccc1C(C)C
inactive: [1] | [2] | [6]

ClCc1ccc(Cl)cc1Cl
inactive: [1] | [2] | [4] | [5]

Cc1cccc(N)c1C
not listed: [2]
inactive: all other assays above

O=NN1CCCCC1
not listed: [3]
inactive: all other assays above

CCCCCCCCP(=O)(O)O
inactive: [1] | [2] | [6]

O=C(Cl)C(Cl)(Cl)Cl
not listed: [4]
inactive: all other assays above

CN(C)CCCCCCN(C)C
inactive: [1] | [5] | [6]

C[C@H](CN1CCOCC1)C(C(=O)N1CCCC1)(c1ccccc1)c1ccccc1
inactive: [1] | [3]

N#CNC#N
inactive: [1] | [3] | [5] | [6]

CCCSC(=O)Cl
inactive: [1] | [5] | [6]

c1ccc(CN2CCNCC2)cc1
inactive: [1] | [2] | [4]

O=[N+]([O-])c1ccccc1-c1ccccc1
inactive: [1] | [2] | [4] | [5]
